Test results: PubChem BioAssay AID1159580 (chemical genetic matrix, 2015)
Hit rate of the full screen: of about 5,500 compounds, about 2,000 (36%) were called active. Inconclusive results (about 18%) are left out. Cut-off read from the data, not from the text of the source: active = normalized growth mostly below about 0.91 (no sharp cut-off); inconclusive = no clear call, values can overlap the other calls; inactive = mostly above about 0.92. Some of the results follow.

Assay: chemical genetic growth profiling, strain panel (AID 1159580);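 note: tested at 20 µM; growth read once vehicle control cultures reached saturation at 30 °C; 1 = growth at the plate median or of vehicle wells; lower values mean less growth of the strain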
Details: S. cerevisiae deletion strains, growth OD

Measured: normalized growth

C=C1C2=CC(=O)O[C@@H](c3ccoc3)[C@]2(C)CCC1[C@@]1(C)C=CC(=O)C(C)(C)[C@@H]1CC(=O)OC (stereo partly drawn)
inactive: locus YAL021C, strain ccr4, active compounds read low 1.04 | locus YAL026C, strain drs2, active compounds read low 0.996 | locus YAL030W, strain snc1, active compounds read low 0.998 | locus YBL061C, strain skt5, active compounds read low 0.999 | locus YBR009C, strain hhf1, active compounds read low 1.02 | locus YBR021W, strain FUR4, active compounds read low 0.989 | locus YBR023C, strain chs3, active compounds read low 1.01 | locus YBR171W, strain sec66, active compounds read low 0.983 | locus YBR229C, strain ROT2, active compounds read low 1 | locus YBR231C, strain swc5, active compounds read low 0.982 | locus YBR279W, strain paf1, active compounds read low 1 | locus YCL011C, strain gbp2, active compounds read low 1.01 | locus YCL016C, strain dcc1, active compounds read low 1.04 | locus YCL029C, strain bik1, active compounds read low 0.983 | locus YCL061C, strain MRC1, active compounds read low 1.01 | locus YCL069W, strain vba3, active compounds read low 0.984 | locus YCR088W, strain abp1, active compounds read low 0.982 | locus YDL005C, strain med2, active compounds read low 0.996 | locus YDL035C, strain GPR1, active compounds read low 0.991 | locus YDL040C, strain nat1, active compounds read low 0.999 | locus YDL074C, strain BRE1, active compounds read low 1.02 | locus YDL101C, strain DUN1, active compounds read low 1.01 | locus YDL185W, strain tfp1, active compounds read low 0.988 | locus YDL192W, strain arf1, active compounds read low 0.999 | locus YDR001C, strain nth1, active compounds read low 0.994 | locus YDR069C, strain doa4, active compounds read low 0.991 | locus YDR101C, strain arx1, active compounds read low 0.958 | locus YDR137W, strain rgp1, active compounds read low 0.999 | locus YDR150W, strain NUM1, active compounds read low 1.01 | locus YDR159W, strain sac3, active compounds read low 0.953 | locus YDR162C, strain NBP2, active compounds read low 1 | locus YDR195W, strain ref2 0.95 | locus YDR297W, strain sur2, active compounds read low 0.988 | locus YDR318W, strain mcm21, active compounds read low 1.01 | locus YDR334W, strain swr1, active compounds read low 0.982 | locus YDR335W, strain msn5, active compounds read low 0.997 | locus YDR388W, active compounds read low 1 | locus YDR392W, strain spt3, active compounds read low 1.03 | locus YDR502C, strain sam2, active compounds read low 0.988 | locus YEL003W, strain gim4, active compounds read low 0.994 | locus YEL037C, strain rad23, active compounds read low 1 | locus YEL061C, strain CIN8 (second series), active compounds read low 0.978 | locus YER015W, strain faa2, active compounds read low 1.01 | locus YER016W, strain bim1, active compounds read low 0.985 | locus YER110C, active compounds read low 0.997 | locus YER111C, strain swi4, active compounds read low 0.986 | locus YER155C, strain BEM2 (second series), active compounds read low 1.02 | locus YER155C, strain BEM2, active compounds read low 0.982 | locus YER167W, strain BCK2, active compounds read low 1 | locus YFR010W, strain ubp6, active compounds read low 0.972 | locus YGL078C, strain dbp3, active compounds read low 0.999 | locus YGL086W, strain mad1, active compounds read low 0.999 | locus YGL167C, strain pmr1, active compounds read low 1.01 | locus YGL173C, strain kem1, active compounds read low 0.99 | locus YGL227W, strain vid30, active compounds read low 0.992 | locus YGL240W, strain doc1, active compounds read low 0.994 | locus YGL248W, strain PDE1, active compounds read low 1.01 | locus YGL253W, strain hxk2, active compounds read low 0.937 | locus YGR078C, strain PAC10, active compounds read low 1.01 | locus YGR135W, strain pre9, active compounds read low 1.01 | locus YGR252W, strain gcn5, active compounds read low 0.976 | locus YHR013C, strain ard1, active compounds read low 1.01 | locus YHR027C, strain rpn1, active compounds read low 0.976 | locus YHR079C, strain IRE1 (second series), active compounds read low 0.985 | locus YHR094C, strain hxt1, active compounds read low 0.996 | locus YHR129C, strain ARP1, active compounds read low 1.01 | locus YHR142W, strain chs7, active compounds read low 1.01 | locus YHR200W, strain rpn10, active compounds read low 1 | locus YIL066C, strain RNR3, active compounds read low 1.01 | locus YIL073C, strain SPO22, active compounds read low 1.02 | locus YIL125W, strain kgd1, active compounds read low 0.995 | locus YIR030C, strain dcg1, active compounds read low 1 | locus YJL092W, strain hpr5, active compounds read low 0.984 | locus YJL095W, strain BCK1 (second series), active compounds read low 0.986 | locus YJL095W, strain BCK1, active compounds read low 1.02 | locus YJL115W, strain asf1, active compounds read low 0.999 | locus YJL129C, strain trk1, active compounds read low 0.99 | locus YJL134W, strain LCB3, active compounds read low 0.997 | locus YJL154C, strain vps35, active compounds read low 0.995 | locus YJL164C, strain tpk1, active compounds read low 1.02 | locus YJL166W, strain qcr8, active compounds read low 0.996 | locus YJL168C, strain set2, active compounds read low 1 | locus YJL187C, strain SWE1 (second series), active compounds read low 1.01 | locus YJL187C, strain SWE1, active compounds read low 0.99 | locus YJR075W, strain HOC1, active compounds read low 0.993 | locus YKL009W, strain mrt4, active compounds read low 0.976 | locus YKL068W, active compounds read low 0.997 | locus YKL085W, strain MDH1 (second series), active compounds read low 0.992 | locus YKL085W, strain MDH1, active compounds read low 0.992 | locus YKL160W, strain elf1, active compounds read low 1.06 | locus YKR001C, strain vps1, active compounds read low 0.998 | locus YKR026C, strain gcn3, active compounds read low 0.976 | locus YKR091W, strain srl3, active compounds read low 0.994 | locus YLL001W, strain dnm1, active compounds read low 0.99 | locus YLL026W, active compounds read low 0.989 | locus YLL041C, strain sdh2, active compounds read low 0.987 | locus YLR027C, strain aat2, active compounds read low 0.978 | locus YLR039C, strain RIC1, active compounds read low 1.05 | locus YLR058C, strain SHM2, active compounds read low 1.01 | locus YLR102C, strain apc9, active compounds read low 1 | locus YLR221C, strain rsa3, active compounds read low 0.987 | locus YLR258W, strain gsy2, active compounds read low 1.02 | locus YLR262C, strain YPT6 (second series), active compounds read low 0.997 | locus YLR262C, strain YPT6, active compounds read low 1.08 | locus YLR268W, strain sec22, active compounds read low 0.996 | locus YLR320W, strain mms22, active compounds read low 1.01 | locus YLR342W, strain FKS1 (second series), active compounds read low 1.01 | locus YLR342W, strain FKS1, active compounds read low 0.995 | locus YLR357W, strain rsc2, active compounds read low 1.03 | locus YLR370C, strain arc18, active compounds read low 0.97 | locus YLR371W, strain rom2, active compounds read low 0.998 | locus YLR384C, strain iki3, active compounds read low 1 | locus YLR418C, strain cdc73, active compounds read low 1.01 | locus YML016C, strain PPZ1, active compounds read low 0.998 | locus YML032C, strain rad52, active compounds read low 0.984 | locus YML120C, strain ndi1, active compounds read low 1.02 | locus YML124C, strain tub3, active compounds read low 0.997 | locus YMR058W, strain fet3, active compounds read low 1 | locus YMR078C, strain ctf18, active compounds read low 1 | locus YMR125W, strain sto1, active compounds read low 1 | locus YMR129W, active compounds read low 0.991 | locus YMR205C, strain PFK2, active compounds read low 1.07 | locus YMR223W, strain ubp8, active compounds read low 0.989 | locus YMR231W, strain pep5, active compounds read low 0.973 | locus YMR307W, strain GAS1, active compounds read low 1.03 | locus YNL067W, strain RPL9B, active compounds read low 1 | locus YNL071W, strain lat1, active compounds read low 0.996 | locus YNL209W, strain ssb2, active compounds read low 1.03 | locus YNL233W, strain BNI4, active compounds read low 1.01 | locus YNL248C, strain rpa49, active compounds read low 0.966 | locus YNL250W, strain rad50, active compounds read low 0.997 | locus YNL271C, strain bni1, active compounds read low 0.995 | locus YNL298W, strain CLA4, active compounds read low 0.988 | locus YNL307C, strain MCK1, active compounds read low 1 | locus YNL322C, strain KRE1 (second series), active compounds read low 0.995 | locus YNL322C, strain KRE1, active compounds read low 0.995 | locus YNR049C, strain mso1, active compounds read low 0.99 | locus YNR052C, strain pop2, active compounds read low 1.01 | locus YOL012C, strain htz1 1.06 | locus YOL147C, strain pex11, active compounds read low 0.996 | locus YOR001W, strain rrp6, active compounds read low 0.947 | locus YOR061W, strain CKA2, active compounds read low 0.994 | locus YOR069W, strain VPS5, active compounds read low 1 | locus YOR070C, strain gyp1, active compounds read low 1 | locus YOR080W, strain dia2, active compounds read low 0.983 | locus YOR083W, strain WHI5, active compounds read low 1.06 | locus YOR106W, strain vam3, active compounds read low 1.03 | locus YOR136W, strain idh2, active compounds read low 0.993 | locus YOR144C, strain elg1, active compounds read low 0.995 | locus YOR184W, strain ser1, active compounds read low 0.992 | locus YOR265W, strain rbl2, active compounds read low 0.984 | locus YOR270C, strain vph1, active compounds read low 0.991 | locus YOR290C, strain snf2, active compounds read low 1.06 | locus YOR316C, strain cot1, active compounds read low 0.95 | locus YPL051W, strain arl3, active compounds read low 0.985 | locus YPL078C, strain atp4, active compounds read low 1.05 | locus YPL106C, strain sse1, active compounds read low 1.08 | locus YPL240C, strain hsp82, active compounds read low 0.992 | locus YPR119W, strain clb2, active compounds read low 1 | locus YPR141C, strain kar3, active compounds read low 0.999 | locus YPR163C, strain tif3, active compounds read low 0.991 | locus YPR167C, strain met16, active compounds read low 0.992 | strain wtn01, active compounds read low 0.978
